From the supplement of paper PMC7765376
Counter-ions that a name gives are not always drawn. In all, about 1,500 compounds were measured (“Excess HSA synergy score (sum over dose matrix of excess over highest single agent)”: median about 43, lowest 2% from about -900 on). The sample as a whole holds a higher share of the lowest values than the screen did.

System: PEO-1
Assay: Excess HSA synergy score (sum over dose matrix of excess over highest single agent) (score (summed % response)); higher = less synergy / more antagonism (negative = synergy)
Details: 72 h, read-out: viability/apoptosis luminescence (CellTiter-Glo or Caspase3-Glo / not stated per table)
[1] = matrix design: 6x6, 5-fold dilutions (primary screen)
[2] = matrix design: 10x10, 9-step dilutions (confirmatory)

Row | Structure (SMILES) | Excess HSA synergy score [1] | Excess HSA synergy score [2]
1 | Nc1ccn([C@@H]2CS[C@H](CO)O2)c(=O)n1 [Lamivudine] + CC[C@H](NC(=O)[C@H](C)NC)C(=O)N1C[C@@H](O)C[C@H]1Cc1c(-c2[nH]c3cc(F)ccc3c2C[C@@H]2C[C@H](O)CN2C(=O)[C@H](CC)NC(=O)[C@H](C)NC)[nH]c2cc(F)ccc12 [Birinapant] | 228 | –
2 | Nc1ccn([C@@H]2O[C@H](CO)[C@@H](O)[C@@H]2O)c(=O)n1 [Cytarabine] + CC[C@H](NC(=O)[C@H](C)NC)C(=O)N1C[C@@H](O)C[C@H]1Cc1c(-c2[nH]c3cc(F)ccc3c2C[C@@H]2C[C@H](O)CN2C(=O)[C@H](CC)NC(=O)[C@H](C)NC)[nH]c2cc(F)ccc12 [Birinapant] | -388 | -1320
3 | Nc1ccn([C@@H]2O[C@H](CO)[C@@H](O)[C@H]2O)c(=O)n1 [Cytidine] + CC[C@H](NC(=O)[C@H](C)NC)C(=O)N1C[C@@H](O)C[C@H]1Cc1c(-c2[nH]c3cc(F)ccc3c2C[C@@H]2C[C@H](O)CN2C(=O)[C@H](CC)NC(=O)[C@H](C)NC)[nH]c2cc(F)ccc12 [Birinapant] | 170 | –
4 | COc1ccc(-c2coc3cc(O)cc(O)c3c2=O)cc1 [Biochanin A] + CC[C@H](NC(=O)[C@H](C)NC)C(=O)N1C[C@@H](O)C[C@H]1Cc1c(-c2[nH]c3cc(F)ccc3c2C[C@@H]2C[C@H](O)CN2C(=O)[C@H](CC)NC(=O)[C@H](C)NC)[nH]c2cc(F)ccc12 [Birinapant] | 235 | –
5 | Nc1ccn([C@@H]2O[C@H](CO)[C@@H](O)C2(F)F)c(=O)n1 [Gemcitabine] + CC[C@H](NC(=O)[C@H](C)NC)C(=O)N1C[C@@H](O)C[C@H]1Cc1c(-c2[nH]c3cc(F)ccc3c2C[C@@H]2C[C@H](O)CN2C(=O)[C@H](CC)NC(=O)[C@H](C)NC)[nH]c2cc(F)ccc12 [Birinapant] | -59.3 | -1130
6 | CN1CCN(c2cccc(Nc3nc4c(-c5ccc(S(C)(=O)=O)cc5)cccn4n3)c2)CC1 + CC[C@H](NC(=O)[C@H](C)NC)C(=O)N1C[C@@H](O)C[C@H]1Cc1c(-c2[nH]c3cc(F)ccc3c2C[C@@H]2C[C@H](O)CN2C(=O)[C@H](CC)NC(=O)[C@H](C)NC)[nH]c2cc(F)ccc12 [Birinapant] | -105 | –
7 | Cc1ccc(C(=O)Nc2cccc(C(F)(F)F)c2)cc1Nc1nc(-c2cccnc2)nc2c1cnn2C + CC[C@H](NC(=O)[C@H](C)NC)C(=O)N1C[C@@H](O)C[C@H]1Cc1c(-c2[nH]c3cc(F)ccc3c2C[C@@H]2C[C@H](O)CN2C(=O)[C@H](CC)NC(=O)[C@H](C)NC)[nH]c2cc(F)ccc12 [Birinapant] | -71.3 | –
8 | Cn1cc(-c2ccc3nnc(C(F)(F)c4ccc5ncccc5c4)n3n2)cn1 + CC[C@H](NC(=O)[C@H](C)NC)C(=O)N1C[C@@H](O)C[C@H]1Cc1c(-c2[nH]c3cc(F)ccc3c2C[C@@H]2C[C@H](O)CN2C(=O)[C@H](CC)NC(=O)[C@H](C)NC)[nH]c2cc(F)ccc12 [Birinapant] | 40.5 | –
9 | Nc1ncn([C@@H]2O[C@H](CO)[C@@H](O)[C@H]2O)c(=O)n1 [5-Azacitidine] + CC[C@H](NC(=O)[C@H](C)NC)C(=O)N1C[C@@H](O)C[C@H]1Cc1c(-c2[nH]c3cc(F)ccc3c2C[C@@H]2C[C@H](O)CN2C(=O)[C@H](CC)NC(=O)[C@H](C)NC)[nH]c2cc(F)ccc12 [Birinapant] | -38.5 | –
10 | Nc1ccn([C@@H]2CO[C@H](CO)O2)c(=O)n1 [Troxacitabine] + CC[C@H](NC(=O)[C@H](C)NC)C(=O)N1C[C@@H](O)C[C@H]1Cc1c(-c2[nH]c3cc(F)ccc3c2C[C@@H]2C[C@H](O)CN2C(=O)[C@H](CC)NC(=O)[C@H](C)NC)[nH]c2cc(F)ccc12 [Birinapant] | 152 | –
11 | CCCCN1CCC(CNC(=O)c2c3n(c4ccccc24)CCCO3)CC1 [Piboserod hydrochloride] + CC[C@H](NC(=O)[C@H](C)NC)C(=O)N1C[C@@H](O)C[C@H]1Cc1c(-c2[nH]c3cc(F)ccc3c2C[C@@H]2C[C@H](O)CN2C(=O)[C@H](CC)NC(=O)[C@H](C)NC)[nH]c2cc(F)ccc12 [Birinapant] | -0.918 | –
12 | CC(C)(C(=O)NCC(F)(F)C(F)(F)F)C(=O)N[C@@H]1C(=O)Nc2ccccc2-c2ccccc21 + CC[C@H](NC(=O)[C@H](C)NC)C(=O)N1C[C@@H](O)C[C@H]1Cc1c(-c2[nH]c3cc(F)ccc3c2C[C@@H]2C[C@H](O)CN2C(=O)[C@H](CC)NC(=O)[C@H](C)NC)[nH]c2cc(F)ccc12 [Birinapant] | -141 | –
13 | Cc1c(-c2cccc3c(CCCOc4cccc5ccccc45)c(C(=O)O)n(Cc4cccnc4)c23)c(COc2ccc(N3CCN([S+](=O)([O-])N(C)C)CC3)cc2)nn1C + CC[C@H](NC(=O)[C@H](C)NC)C(=O)N1C[C@@H](O)C[C@H]1Cc1c(-c2[nH]c3cc(F)ccc3c2C[C@@H]2C[C@H](O)CN2C(=O)[C@H](CC)NC(=O)[C@H](C)NC)[nH]c2cc(F)ccc12 [Birinapant] | 51.7 | –
14 | N#CC(c1ccnc(NCCc2cccnc2)n1)c1nc2ccccc2s1 (stereo not drawn) [JNK Inhibitor V] + CC[C@H](NC(=O)[C@H](C)NC)C(=O)N1C[C@@H](O)C[C@H]1Cc1c(-c2[nH]c3cc(F)ccc3c2C[C@@H]2C[C@H](O)CN2C(=O)[C@H](CC)NC(=O)[C@H](C)NC)[nH]c2cc(F)ccc12 [Birinapant] | -67.5 | –
15 | CC(=O)NCC(=O)N1[C@@H]2CC[C@H]1c1ccc(Nc3ncc(C(F)(F)F)c(NC4CCC4)n3)cc12 + CC[C@H](NC(=O)[C@H](C)NC)C(=O)N1C[C@@H](O)C[C@H]1Cc1c(-c2[nH]c3cc(F)ccc3c2C[C@@H]2C[C@H](O)CN2C(=O)[C@H](CC)NC(=O)[C@H](C)NC)[nH]c2cc(F)ccc12 [Birinapant] | -154 | –
16 | Cc1cnc(Nc2ccc(F)cc2Cl)nc1-c1c[nH]c(C(=O)N[C@H](CO)c2cccc(Cl)c2)c1 + CC[C@H](NC(=O)[C@H](C)NC)C(=O)N1C[C@@H](O)C[C@H]1Cc1c(-c2[nH]c3cc(F)ccc3c2C[C@@H]2C[C@H](O)CN2C(=O)[C@H](CC)NC(=O)[C@H](C)NC)[nH]c2cc(F)ccc12 [Birinapant] | 192 | –
